ADAM17 inh: inhibits human ADAM17 | P78536 | 0.83% of 370,000 active | recombinant ADAM17, EDANS/DABCYL FRET peptide cleavage | inhibition, % at 6.95 µM | AID 720648;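 active means inhibition above the mean of compounds lying between control limits plus 3 SD, set per campaign, cut at about 8.5% in these data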;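 further: 0% = DMSO-only wells as the low control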
Target sequence (P78536 215-824 limits assumed): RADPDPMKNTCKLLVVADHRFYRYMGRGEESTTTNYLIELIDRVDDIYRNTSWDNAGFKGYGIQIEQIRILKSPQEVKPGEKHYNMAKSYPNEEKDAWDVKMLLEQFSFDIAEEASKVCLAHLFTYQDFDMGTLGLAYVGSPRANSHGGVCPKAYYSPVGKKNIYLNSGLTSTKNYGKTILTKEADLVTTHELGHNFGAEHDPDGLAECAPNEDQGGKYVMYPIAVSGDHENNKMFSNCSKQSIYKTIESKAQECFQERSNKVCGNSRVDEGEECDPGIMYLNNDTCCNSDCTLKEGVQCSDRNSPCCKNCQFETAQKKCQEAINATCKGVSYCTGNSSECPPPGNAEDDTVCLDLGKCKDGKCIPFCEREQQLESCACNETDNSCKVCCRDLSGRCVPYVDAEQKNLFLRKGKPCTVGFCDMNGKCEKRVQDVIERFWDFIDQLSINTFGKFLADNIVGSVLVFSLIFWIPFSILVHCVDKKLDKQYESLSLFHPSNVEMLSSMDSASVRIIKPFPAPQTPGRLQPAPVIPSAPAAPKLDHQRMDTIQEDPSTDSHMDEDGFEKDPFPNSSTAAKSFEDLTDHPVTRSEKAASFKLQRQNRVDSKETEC
ADAM10 inh: inhibitors of human ADAM10; recombinant ADAM10, EDANS/DABCYL FRET peptide cleavage, 3 h; O14672; inhibition, % at 7 µM; 0.62% of 370,000 active;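 active means inhibition above a per-campaign cutoff equal to the mean of compounds falling between control-based bounds plus 3 SD, cut at about 20% in these data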;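 further: 0% = DMSO wells while the 100% control is not disclosed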
NPR2 activator: GC-B (human) receptor activation; P20594; HEK293-GC-B cells, CNP EC30, cGMP TR-FRET; 0% at EC30 CNP, 100% saturating CNP; activation, % at 10 µM; 0.11% of 370,000 active;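 active means activation at 10 µM reaching about 35% in either raw or pattern-adjusted values, limit read from the data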
KLK7 zymogen act: activates the human kallikrein-7 zymogen. P49862. purified proKLK7, EDANS-DABCYL substrate fluorescence; 100% is mature enzyme control, 0% vehicle. activation, % at 7 µM. 0.9% of 370,000 active. AID 652039;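 active means activation above the mean of all tested compounds plus 3 SD, computed per campaign excluding outliers beyond control limits, cut at about 13% in these data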
GC-A act: GC-A (human) enzyme activation; 0.14% of 370,000 active; activation, % at 10 µM; HEK293 GC-A cells, cGMP TR-FRET, EC30 ANP; 0% at EC30 ANP, 100% saturating ANP; P16066; in the data active means activation above about 40%
proKLK7 act conf: proKLK7 activation, confirmation; activation, % at 7 µM; 68% of 3,200 active; purified proKLK7, EDANS-DABCYL substrate fluorescence; scaled: vehicle 0, mature enzyme 100; shares compounds with KLK7 zymogen act;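 active means activation, as change over the incubation, above the mean of all tested compounds plus 3 SD, cut at about 13% in these data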
EDANS-DABCYL int: optically interferes with EDANS-DABCYL signal, flagging KLK7 hits; activation, % at 7 µM; AID 686952; 80% of 3,200 active; shares compounds with KLK7 zymogen act; EDANS-DABCYL substrate fluorescence interference, no enzyme, 4 h; solvent 0%, active enzyme control 100%;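 active means activation above the all-compound mean plus 3 SD, ignoring values outside control-based bounds, cut at about 4.8% in these data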;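 further: value is the 4 h activation minus the activation read at time zero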
The depositor's hits bear a star. Hits are enriched below; roughly 2.2% of the tested compounds scored in any of these assays.

For O=C(OCc1cn(Cc2cccc(F)c2)nn1)N1CCOCC1 the results were ADAM17 inh 0, ADAM10 inh 0, NPR2 activator 9, KLK7 zymogen act 0 and GC-A act 1.
For N#Cc1c(-c2ccco2)cc(-c2ccccn2)nc1N the results were ADAM17 inh inactive, ADAM10 inh inactive, NPR2 activator 0, KLK7 zymogen act 13*, GC-A act -3, proKLK7 act conf 41* and EDANS-DABCYL int 40*.
Cc1ccc(N=Cc2c(O)c3ccccc3n(C)c2=O)cc1 was read as ADAM17 inh -5, ADAM10 inh -11, NPR2 activator -2, KLK7 zymogen act 29*, GC-A act 1, proKLK7 act conf -131 and EDANS-DABCYL int -103.
For CCOC(=O)COc1ccc2c(c1)C(=O)CC(C)(C)O2 the results were ADAM17 inh -423, ADAM10 inh inactive, NPR2 activator 4, KLK7 zymogen act 18*, GC-A act 0, proKLK7 act conf 67* and EDANS-DABCYL int 67*.
Screening Nc1cccc2c1C(=O)N(C(=O)c1ccc(Cl)c(S(=O)(=O)N3CCCCCC3)c1)C2=O returned ADAM17 inh -85, ADAM10 inh -268, NPR2 activator 1, KLK7 zymogen act 18*, GC-A act 6, proKLK7 act conf 217* and EDANS-DABCYL int 233*.
`COCCCNC(=O)C[C@H]1C[C@H](C(=O)N2CCOCC2)[C@@]2(C)c3[nH]c4cc(-c5ccco5)ccc4c3CCN2C1=O` gave ADAM17 inh -163, ADAM10 inh inactive, NPR2 activator -3, KLK7 zymogen act 82*, GC-A act 0, proKLK7 act conf 95* and EDANS-DABCYL int 130*.
COc1ccc(S[C@]2(C(=O)N3CCCC3)CC(=O)N(C(=O)c3ccccc3)[C@@H]2c2ccc(OC)cc2)cc1 was read as ADAM17 inh 6, ADAM10 inh 5, NPR2 activator -4, KLK7 zymogen act 1 and GC-A act -7.
For Nc1[nH]c(C(=O)c2ccccc2)c(-c2ccc(Cl)cc2Cl)c1C(=O)NCCC1=CCCCC1 the results were ADAM17 inh -7, ADAM10 inh -15, NPR2 activator 6 and GC-A act -9.
`O=C1C=CC(=Nc2ccc(F)cc2)O1` gave ADAM17 inh -2, ADAM10 inh -3, NPR2 activator 4, KLK7 zymogen act -1 and GC-A act 9.
Screening CN(CCOC(=O)c1cc2ccccc2o1)C1CN(Cc2cn(Cc3ccccc3C(F)(F)F)nn2)S(=O)(=O)C1 (configuration not stated) returned ADAM17 inh -9, ADAM10 inh -11, NPR2 activator -2, KLK7 zymogen act 0 and GC-A act -1.
CN(C)CCNC(=O)c1coc(=O)c(Br)c1 was read as ADAM17 inh -207, ADAM10 inh inactive, NPR2 activator 0, KLK7 zymogen act -6 and GC-A act 0.
Screening C=CCN(CC#Cc1ccccc1)Cc1ccc2c(c1)OCO2 returned ADAM17 inh -3, ADAM10 inh -1, NPR2 activator 8, KLK7 zymogen act 0 and GC-A act 4.
Cc1ccc(C)c(NS(=O)(=O)c2cc(C(=O)NCC3CCCO3)ccc2C)c1 (configuration not stated) was read as ADAM17 inh 4, ADAM10 inh -4, NPR2 activator 0, KLK7 zymogen act 0 and GC-A act -3.
`Cc1ccccc1CNC(=O)c1cccc2c1C(=O)N(Cc1cccnc1)C2` gave ADAM17 inh -4, ADAM10 inh -13, NPR2 activator 10, KLK7 zymogen act 0 and GC-A act 2.
Screening Oc1ccccc1-c1cc(-c2ccco2)[nH]n1 returned ADAM17 inh -2, ADAM10 inh -5, NPR2 activator 1, KLK7 zymogen act -1 and GC-A act -4.
For CC(NC(=O)c1cc2ccc(C(F)(F)F)cc2nc1N)c1cccc2ccccc12 (configuration not stated) the results were ADAM17 inh -1, ADAM10 inh -13, NPR2 activator -6, KLK7 zymogen act -3 and GC-A act -17.
For Cc1cc(-c2ccccc2)c2ccc(NC(=O)C(C)(C)C)nc2n1 the results were ADAM17 inh -69, ADAM10 inh -154, NPR2 activator -6, KLK7 zymogen act 33*, GC-A act -2, proKLK7 act conf 1 and EDANS-DABCYL int 1.
`CCN1CCN(c2cc(C)c3cc(NC(=S)N4CCN(c5ccccc5)CC4)ccc3n2)CC1` gave ADAM17 inh -120, ADAM10 inh -347, NPR2 activator -2, KLK7 zymogen act 10 and GC-A act 6.
Nc1nc2nccc(-c3ccco3)n2n1 was read as ADAM17 inh inactive, ADAM10 inh inactive, NPR2 activator -3, KLK7 zymogen act 17*, GC-A act 0, proKLK7 act conf 15* and EDANS-DABCYL int 27*.
`Cc1coc2cc3oc(=O)c(CC(=O)N(C)CC(=O)O)c(C)c3cc12` gave ADAM17 inh -272, ADAM10 inh inactive, NPR2 activator 2, KLK7 zymogen act 13*, GC-A act 1, proKLK7 act conf 14* and EDANS-DABCYL int 17*.
Screening Cc1c(CC(=O)N2CCN(C(=O)C3COc4ccccc4O3)CC2)c(=O)oc2cc(O)c(Cl)cc12 (configuration not stated) returned ADAM17 inh inactive, ADAM10 inh inactive, NPR2 activator -3, KLK7 zymogen act 89*, GC-A act 1, proKLK7 act conf 64* and EDANS-DABCYL int 64*.
Screening O=C(CSc1nc2c([nH]c3ccccc32)c(=O)n1-c1ccccc1F)NCC1CCCO1 (configuration not stated) returned ADAM17 inh -60, ADAM10 inh -196, NPR2 activator -3, KLK7 zymogen act 1 and GC-A act -3.
For COc1ccc2nc(C(F)(F)C(F)(F)F)c(C#N)c(N)c2c1 the results were ADAM17 inh -17, ADAM10 inh -52, NPR2 activator -5, KLK7 zymogen act 50*, GC-A act 8, proKLK7 act conf -9 and EDANS-DABCYL int -13.
For CCOc1ccc(/C=C2/Sc3ccc(C(=O)N4CCOCC4)cc3N(C)C2=O)cc1OC the results were ADAM17 inh -1, ADAM10 inh 4, NPR2 activator 1, KLK7 zymogen act 0 and GC-A act 5.
For Cn1c(CSc2nc3ccccc3s2)n[nH]c1=S the results were ADAM17 inh -4, ADAM10 inh 0, NPR2 activator -10, KLK7 zymogen act 0 and GC-A act 0.
